For some of these results: Entries with a potency or affinity are not part of this list.
Columns and labels:
Set-up in all cases: scale not given: direction of the effect not stated beside the values
[1] = biological target: Protein translocase subunit SecA (Escherichia coli (strain K12)) (UniProt P10408); assay: Assay to Identify E. coli SecA ATPase Inhibitors; type: functional; conditions: 30 µM
[2] = biological target: T1, Ubiquitin-activating enzyme e1, putative (Leishmania donovani (strain BPK282A1)) (UniProt E9BSI1); assay: Leishmania donovani Ubiquitin Activating Enzyme (LdE1); type: functional; conditions: 30 µM
T1 sequence (whole entry): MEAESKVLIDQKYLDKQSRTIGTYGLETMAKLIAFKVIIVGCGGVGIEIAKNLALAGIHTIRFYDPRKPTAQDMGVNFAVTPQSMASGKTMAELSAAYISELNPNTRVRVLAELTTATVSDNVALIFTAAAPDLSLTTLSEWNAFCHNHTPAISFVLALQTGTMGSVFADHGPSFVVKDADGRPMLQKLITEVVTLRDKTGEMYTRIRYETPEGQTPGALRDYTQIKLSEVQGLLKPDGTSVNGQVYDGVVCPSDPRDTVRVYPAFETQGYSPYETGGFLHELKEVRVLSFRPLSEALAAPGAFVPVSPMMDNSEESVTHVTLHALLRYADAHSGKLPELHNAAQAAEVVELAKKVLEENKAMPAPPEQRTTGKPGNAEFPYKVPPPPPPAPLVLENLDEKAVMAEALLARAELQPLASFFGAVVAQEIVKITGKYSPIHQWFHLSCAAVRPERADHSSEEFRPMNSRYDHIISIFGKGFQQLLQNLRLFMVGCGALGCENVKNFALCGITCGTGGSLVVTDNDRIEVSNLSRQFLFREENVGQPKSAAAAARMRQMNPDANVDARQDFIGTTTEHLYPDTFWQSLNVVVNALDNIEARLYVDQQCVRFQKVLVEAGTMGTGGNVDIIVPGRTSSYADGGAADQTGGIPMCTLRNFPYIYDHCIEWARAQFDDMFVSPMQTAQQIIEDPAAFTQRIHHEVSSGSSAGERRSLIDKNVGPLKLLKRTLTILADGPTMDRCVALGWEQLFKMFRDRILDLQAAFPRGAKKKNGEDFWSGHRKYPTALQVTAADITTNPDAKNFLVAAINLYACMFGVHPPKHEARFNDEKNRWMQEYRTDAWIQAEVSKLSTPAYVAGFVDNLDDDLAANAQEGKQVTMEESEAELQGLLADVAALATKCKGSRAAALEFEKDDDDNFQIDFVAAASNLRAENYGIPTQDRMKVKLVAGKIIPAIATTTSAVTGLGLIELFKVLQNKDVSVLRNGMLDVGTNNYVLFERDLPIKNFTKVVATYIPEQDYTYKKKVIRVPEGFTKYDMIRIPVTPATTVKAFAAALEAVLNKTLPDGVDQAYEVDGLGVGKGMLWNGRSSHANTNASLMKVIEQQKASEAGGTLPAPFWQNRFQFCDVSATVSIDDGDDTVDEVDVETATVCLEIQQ

[3] = biological target: AMP-activated protein kinase, AMPK (Homo sapiens) (UniProt P54646+O43741+P54619+Q9UGJ0+Q9Y478+Q13131+Q9UGI9); assay: AMP-dependent Kinase enzyme assay. An in vitro enzyme assay that detects ADP turnover that is directly proportional to AMPK activity. This uses naive AMPK that is activated during the assay with MK-8722; type: functional; conditions: 30 µM
[4] = biological target: Sialic acid-binding Ig-like lectin 9 (Homo sapiens) (UniProt Q9Y336); assay: Hs-Siglec9 ALPHAscreen SOP 20170721; conditions: 10 µM
Sialic acid-binding Ig-like lectin 9 (Homo sapiens), sequence (Q9Y336 whole entry): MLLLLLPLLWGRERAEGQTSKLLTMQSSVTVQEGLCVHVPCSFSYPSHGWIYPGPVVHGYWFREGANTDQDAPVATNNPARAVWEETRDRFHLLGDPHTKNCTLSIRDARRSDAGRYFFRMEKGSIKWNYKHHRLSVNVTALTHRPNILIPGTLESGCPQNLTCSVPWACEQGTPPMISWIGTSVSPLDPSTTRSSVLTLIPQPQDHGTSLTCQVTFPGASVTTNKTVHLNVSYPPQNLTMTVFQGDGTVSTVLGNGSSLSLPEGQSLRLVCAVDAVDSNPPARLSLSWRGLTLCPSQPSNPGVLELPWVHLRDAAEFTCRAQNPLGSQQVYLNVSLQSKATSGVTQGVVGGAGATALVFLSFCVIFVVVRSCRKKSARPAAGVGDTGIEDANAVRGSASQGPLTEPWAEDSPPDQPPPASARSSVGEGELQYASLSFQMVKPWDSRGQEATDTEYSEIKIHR

Trypanosoma cruzi = assay: Trypanosoma cruzi phosphomannomutase and mannose-1-phosphate guanylyltransferase assay; type: functional; conditions: 10 µM
[5] = biological target: T2, Arginase-2, mitochondrial (Homo sapiens) (UniProt P78540); assay: in vitro enzyme assay to detect the production of urea directly proportional to the activity of Arginase II; type: functional; conditions: 33.3 µM; also: in the data most compounds retested in dose-response had high values
T2 sequence (whole entry): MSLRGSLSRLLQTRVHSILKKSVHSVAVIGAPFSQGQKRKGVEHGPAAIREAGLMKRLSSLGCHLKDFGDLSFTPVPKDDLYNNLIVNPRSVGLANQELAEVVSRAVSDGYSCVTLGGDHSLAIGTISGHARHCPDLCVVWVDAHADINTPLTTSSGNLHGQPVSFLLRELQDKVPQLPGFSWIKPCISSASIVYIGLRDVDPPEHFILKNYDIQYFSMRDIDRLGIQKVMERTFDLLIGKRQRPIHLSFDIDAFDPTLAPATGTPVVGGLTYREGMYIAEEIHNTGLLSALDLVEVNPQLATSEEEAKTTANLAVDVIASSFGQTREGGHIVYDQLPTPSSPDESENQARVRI

[6] = biological target: T3, Proteasome subunit beta (Trypanosoma cruzi) (UniProt O96673); assay: Trypanosoma cruzi proteasome chymotrypsin-like activity (TcProtChymo) assay.; also: in the data most compounds retested in dose-response had high values; type: functional; conditions: 9.37 µM
T3 sequence (whole entry): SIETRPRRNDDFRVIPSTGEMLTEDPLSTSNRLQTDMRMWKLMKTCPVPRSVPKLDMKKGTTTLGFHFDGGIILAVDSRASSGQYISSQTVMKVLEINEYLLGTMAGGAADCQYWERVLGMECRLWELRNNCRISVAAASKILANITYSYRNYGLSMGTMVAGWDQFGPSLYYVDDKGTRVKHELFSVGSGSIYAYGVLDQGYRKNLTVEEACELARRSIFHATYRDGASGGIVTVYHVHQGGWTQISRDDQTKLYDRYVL

Homo sapiens = species: Homo sapiens; assay: To identify inhibition of the IFN signalling (Jak-Stat) pathway via expression of an eGFP reporter gene under the control of an IFN-stimulated response element (ISRE) containing MxA promoter.; type: functional; conditions: 30 µM
[7] = biological target: T4, Tyrosyl-tRNA synthetase, putative (Trypanosoma cruzi (strain CL Brener)) (UniProt Q4DSP6); assay: Trypanosoma cruzi tyrosyl tRNA synthetase (TcYRS) _High Tyrosine SOP; type: functional; conditions: 30 µM; also: in the data most compounds retested in dose-response had high values
T4 sequence (whole entry): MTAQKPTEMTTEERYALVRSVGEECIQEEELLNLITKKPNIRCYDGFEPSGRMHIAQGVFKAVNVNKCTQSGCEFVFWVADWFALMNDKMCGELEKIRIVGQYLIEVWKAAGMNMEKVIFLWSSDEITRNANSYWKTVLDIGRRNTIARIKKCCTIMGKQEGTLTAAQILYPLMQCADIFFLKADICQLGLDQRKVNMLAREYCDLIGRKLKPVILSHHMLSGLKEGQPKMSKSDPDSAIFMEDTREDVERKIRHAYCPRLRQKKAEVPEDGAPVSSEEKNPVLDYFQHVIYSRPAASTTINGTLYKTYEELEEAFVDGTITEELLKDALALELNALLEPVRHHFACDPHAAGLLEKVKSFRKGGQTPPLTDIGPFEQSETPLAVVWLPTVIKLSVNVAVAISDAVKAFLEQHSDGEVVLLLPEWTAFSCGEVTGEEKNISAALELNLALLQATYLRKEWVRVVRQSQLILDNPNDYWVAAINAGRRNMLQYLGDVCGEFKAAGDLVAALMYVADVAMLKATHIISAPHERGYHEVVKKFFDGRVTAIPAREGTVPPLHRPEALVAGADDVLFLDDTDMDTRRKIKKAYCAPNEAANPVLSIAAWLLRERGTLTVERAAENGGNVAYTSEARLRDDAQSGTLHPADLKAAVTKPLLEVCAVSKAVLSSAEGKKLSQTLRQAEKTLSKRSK

[8] = biological target: T4, Tyrosyl-tRNA synthetase, putative (Trypanosoma cruzi (strain CL Brener)); assay: Trypanosoma cruzi tyrosyl tRNA synthetase (TcYRS) SOP; type: functional; conditions: 30 µM
[9] = biological target: Chromo domain-containing protein 1 (Saccharomyces cerevisiae (strain ATCC 204508 / S288c) (Baker's yeast)) (UniProt P32657); assay: ScCHD-1 Enzyme Inhibition Assay; type: functional; conditions: 30 µM; also: in the data most compounds retested in dose-response had high values
Chromo domain-containing protein 1 (Saccharomyces cerevisiae (strain ATCC 204508 / S288c) (Baker's yeast)), sequence (P32657 whole entry, the tested form may be a part): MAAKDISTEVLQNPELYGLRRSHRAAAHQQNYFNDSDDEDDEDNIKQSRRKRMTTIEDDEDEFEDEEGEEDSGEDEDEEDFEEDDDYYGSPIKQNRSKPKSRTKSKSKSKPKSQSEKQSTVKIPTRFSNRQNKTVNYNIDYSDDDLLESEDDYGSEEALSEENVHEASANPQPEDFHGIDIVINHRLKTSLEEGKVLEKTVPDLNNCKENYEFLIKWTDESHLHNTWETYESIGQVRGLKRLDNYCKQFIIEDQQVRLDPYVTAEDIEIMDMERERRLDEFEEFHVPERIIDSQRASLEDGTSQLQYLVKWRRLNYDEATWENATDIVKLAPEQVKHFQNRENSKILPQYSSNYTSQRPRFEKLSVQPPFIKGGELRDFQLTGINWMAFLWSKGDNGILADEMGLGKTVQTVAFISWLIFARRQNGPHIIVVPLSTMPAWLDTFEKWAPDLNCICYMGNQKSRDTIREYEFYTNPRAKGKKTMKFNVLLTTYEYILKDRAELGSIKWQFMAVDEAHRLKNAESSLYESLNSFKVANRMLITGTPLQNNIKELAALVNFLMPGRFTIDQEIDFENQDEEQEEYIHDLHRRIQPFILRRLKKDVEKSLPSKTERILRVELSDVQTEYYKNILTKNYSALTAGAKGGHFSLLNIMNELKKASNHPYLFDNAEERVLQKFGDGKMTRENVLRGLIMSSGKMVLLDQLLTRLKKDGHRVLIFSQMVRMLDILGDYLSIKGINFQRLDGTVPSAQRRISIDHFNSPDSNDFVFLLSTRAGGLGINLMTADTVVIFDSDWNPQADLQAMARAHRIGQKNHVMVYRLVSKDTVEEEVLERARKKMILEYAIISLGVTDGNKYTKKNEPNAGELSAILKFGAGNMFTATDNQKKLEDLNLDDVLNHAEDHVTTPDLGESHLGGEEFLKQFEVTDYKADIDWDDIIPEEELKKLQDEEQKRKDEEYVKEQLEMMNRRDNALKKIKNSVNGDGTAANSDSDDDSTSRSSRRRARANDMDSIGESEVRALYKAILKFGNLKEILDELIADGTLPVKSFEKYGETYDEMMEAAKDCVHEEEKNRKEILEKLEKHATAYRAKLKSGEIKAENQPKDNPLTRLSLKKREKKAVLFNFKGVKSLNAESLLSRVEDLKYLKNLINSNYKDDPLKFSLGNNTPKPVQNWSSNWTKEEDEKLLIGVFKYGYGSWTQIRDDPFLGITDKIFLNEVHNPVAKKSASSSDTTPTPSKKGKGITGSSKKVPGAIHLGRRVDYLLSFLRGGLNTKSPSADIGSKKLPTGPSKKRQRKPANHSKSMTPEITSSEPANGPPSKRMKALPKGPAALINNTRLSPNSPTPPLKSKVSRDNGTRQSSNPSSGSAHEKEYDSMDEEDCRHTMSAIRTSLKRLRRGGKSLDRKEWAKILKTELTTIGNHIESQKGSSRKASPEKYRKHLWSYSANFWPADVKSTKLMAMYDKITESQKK

Protein translocase subunit SecA (Escherichia coli (strain K12)), sequence (P10408 whole entry): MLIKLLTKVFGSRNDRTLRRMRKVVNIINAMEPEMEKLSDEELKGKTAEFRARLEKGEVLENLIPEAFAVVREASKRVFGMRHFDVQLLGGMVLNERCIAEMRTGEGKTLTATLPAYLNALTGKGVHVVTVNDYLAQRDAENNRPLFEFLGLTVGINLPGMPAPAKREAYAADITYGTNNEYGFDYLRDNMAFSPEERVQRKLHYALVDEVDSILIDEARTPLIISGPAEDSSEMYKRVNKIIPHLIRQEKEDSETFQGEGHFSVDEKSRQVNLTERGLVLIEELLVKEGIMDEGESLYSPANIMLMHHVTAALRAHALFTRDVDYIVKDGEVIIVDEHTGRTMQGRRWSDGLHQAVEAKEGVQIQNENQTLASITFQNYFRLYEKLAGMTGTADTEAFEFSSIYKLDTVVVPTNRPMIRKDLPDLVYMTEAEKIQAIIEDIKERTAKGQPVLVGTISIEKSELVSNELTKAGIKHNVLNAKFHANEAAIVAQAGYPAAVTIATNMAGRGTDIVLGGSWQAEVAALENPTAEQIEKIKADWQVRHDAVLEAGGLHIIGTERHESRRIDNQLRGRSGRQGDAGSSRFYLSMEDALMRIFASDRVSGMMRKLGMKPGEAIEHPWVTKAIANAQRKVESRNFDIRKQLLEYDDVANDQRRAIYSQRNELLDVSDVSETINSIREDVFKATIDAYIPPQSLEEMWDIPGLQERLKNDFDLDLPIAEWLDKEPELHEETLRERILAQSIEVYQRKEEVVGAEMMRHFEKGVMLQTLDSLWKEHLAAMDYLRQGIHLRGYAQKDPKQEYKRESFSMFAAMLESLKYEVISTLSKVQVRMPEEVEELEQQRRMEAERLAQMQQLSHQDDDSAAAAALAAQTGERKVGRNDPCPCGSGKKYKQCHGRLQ

| SMILES | Percent Effect [1] | Percent Effect [2] | Percent Effect [3] | Percent Effect [4] | Percent Effect (Trypanosoma cruzi) | Percent Effect [5] | Percent Effect [6] | Percent Effect (Homo sapiens) | Percent Effect [7] | Percent Effect [8] | Percent Effect [9] |
| --- | --- | --- | --- | --- | --- | --- | --- | --- | --- | --- | --- |
| CCn1cnnc1C1CCN(C(=O)c2cnc(C3CC3)s2)CC1 | -2.76% | 17.7% | -5.9% | 9.8% | 0.85% | -2.28% | 3.52% | -10.4% | 6.4% | 13.9% | -4.8% |
| CN1CC(=O)N(c2cnn(C)c2)CC12CCN(Cc1ccccc1)C2 (stereo not drawn) | -4.4% | 5.48% | -2.44% | 7.88% | 10.3% | -4.39% | 4.02% | -7.57% | 5.21% | 8.64% | -4.55% |
| Cc1noc(C)c1CNC(=O)N1CCC(C(O)c2ccccc2)CC1 (stereo not drawn) | -4.23% | 11% | -3.81% | 6.33% | 7.54% | -4.79% | -1.8% | 11.9% | 2.08% | 13.6% | -3.08% |
| CCS(=O)(=O)c1ccccc1N1CCC(NC(=O)c2ccc[nH]2)CC1 | -4.07% | 8.11% | 1.8% | 7.6% | 6.78% | -7.95% | 2.15% | 13% | 8.91% | 18.3% | -1.36% |
| O=C(NCC1CCS(=O)(=O)C1)c1sccc1-c1ccc(F)cc1 (stereo not drawn) | -4.74% | -54% | -1.29% | 24.1% | 8.5% | 4.71% | 13.3% | 4.09% | 4.3% | 18.5% | 0.115% |
| Fc1ccc2c(c1)C(NCc1nnc3n1CCCCC3)CCCO2 (stereo not drawn) | -2.96% | 8.11% | -2.29% | 19.3% | 7.92% | 23.1% | -1.12% | 0.659% | 2.15% | 8.64% | -12.5% |
| CC(C)CC1SCC(=O)Nc2c1cnn2C(C)C (stereo not drawn) | -3.15% | 22.7% | 1.11% | 2.31% | 4.71% | -4.05% | 16.3% | 5.92% | 7.41% | 20.5% | -5.98% |
| Cc1ccc2c(n1)N(CCN(C)C)CCN(C(=O)c1ccc[nH]1)C2 | -0.711% | 10.7% | 6.26% | -13% | -8.07% | 1.63% | 18.6% | -6.38% | 1.06% | 3.85% | -1.69% |
